What all share (test): NCI-60 one-dose screen, 48 h (100 = growth as untreated, 0 = no growth, -100 = all killed)
One experiment concerns NCI-H23 lung. The conditions noted are these: 10 µM unless noted.
The test system of a further experiment is NCI-H226 lung. As to conditions: 10 µM unless noted.
The subject of the next experiment is MDA-MB-231 breast. The conditions noted are these: 10 µM unless noted.
Another experiment has as its system SF-268 CNS. As to conditions: 10 µM unless noted.
For another experiment, the system named is SF-539 CNS. As to conditions: 10 µM unless noted.
In a further experiment the test system is HCT-15 colon. The conditions noted are these: 10 µM.
Another experiment has as its system HT29 colon. The conditions noted are these: 10 µM unless noted.
The next experiment concerns SNB-75 CNS. The conditions noted are these: 10 µM unless noted.
The test system of the next experiment is PC-3 prostate. The conditions noted are these: 10 µM unless noted.
The subject of another experiment is SK-MEL-5 melanoma. As to conditions: 10 µM unless noted.
In a further experiment the test system is UACC-62 melanoma. As to conditions: 10 µM unless noted.
In the next experiment the test system is SK-MEL-28 melanoma. The conditions noted are these: 10 µM unless noted.
The test system of another experiment is SN12C renal. The conditions noted are these: 10 µM unless noted.
In a further experiment the test system is ACHN renal. As to conditions: 10 µM unless noted.
Another experiment deals with OVCAR-8 ovarian. The conditions noted are these: 10 µM unless noted.
The test system of a further experiment is OVCAR-3 ovarian. As to conditions: 10 µM unless noted.
A further experiment concerns NCI/ADR-RES ovarian. As to conditions: 10 µM unless noted.
A further experiment concerns MDA-MB-435 melanoma. As to conditions: 10 µM unless noted.
The subject of the next experiment is MCF7 breast. The conditions noted are these: 10 µM unless noted.
In another experiment the test system is KM12 colon. The conditions noted are these: 10 µM unless noted.

The panel holds about 83,000 compounds, 20% with a hit somewhere; the sample as a whole holds those more often.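 Values shown are percent growth following 48 h exposure of cells in 96-well plates to a single concentration of compound; below 10 was considered active.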 Values without a mark were called inactive. Calls of active or inactive are those of the source.

In the case of `c1ccc(-c2ccc3ccccc3[o+]2)cc1`, the growth with NCI-H23 lung was 84.4%; with NCI-H226 lung, 85.4%; in the experiment on MDA-MB-231 breast it was 65%; in the experiment with SF-268 CNS it was 88.7%; with SF-539 CNS, 101%; in the experiment on HCT-15 colon, 107%. In addition, the growth is 89.1% in the experiment on HT29 colon; 80.5% in the experiment on SNB-75 CNS; 76.3% in the experiment on PC-3 prostate; 88.8% in the experiment with SK-MEL-5 melanoma; 73.1% in the experiment with UACC-62 melanoma; 111% with SK-MEL-28 melanoma. Also, the growth was 90.2% in the experiment on SN12C renal; 91.6% in the experiment on ACHN renal; 96.6% in the experiment on OVCAR-8 ovarian; 100% in the experiment with OVCAR-3 ovarian; 92.5% with NCI/ADR-RES ovarian; 101% with MDA-MB-435 melanoma. Also, the growth with MCF7 breast was 67%; with KM12 colon, 91.8%.

Consider `O=S(=O)(O)c1ccc(-c2ccc([As](=O)(O)O)cc2)cc1`, for which the growth was 105% with NCI-H23 lung; 110% in the experiment with NCI-H226 lung; 104% in the experiment with MDA-MB-231 breast; 98.5% in the experiment with SF-268 CNS; 105% in the experiment with SF-539 CNS; 103% with HCT-15 colon. Also, the growth in the experiment with HT29 colon was 99.1%; in the experiment with SNB-75 CNS it was 87.1%; in the experiment on PC-3 prostate it was 98%; in the experiment on SK-MEL-5 melanoma, 110%; in the experiment on UACC-62 melanoma, 98%; in the experiment on SK-MEL-28 melanoma, 103%. Further, the growth in the experiment with SN12C renal was 104%; with ACHN renal, 105%; with OVCAR-8 ovarian, 93.8%; in the experiment with OVCAR-3 ovarian, 107%; with NCI/ADR-RES ovarian it was 108%; with MDA-MB-435 melanoma it was 103%. The growth with MCF7 breast is 103%; with KM12 colon, 105%.

Turning to `CC(=O)Nc1ccc(Cc2ccc(NC(C)=O)cc2)cc1`, the growth was 107% in the experiment on NCI-H23 lung; 107% in the experiment on NCI-H226 lung; 105% in the experiment with MDA-MB-231 breast; 117% in the experiment with SF-268 CNS; 104% in the experiment with SF-539 CNS; 107% in the experiment on HCT-15 colon. Moreover, the growth in the experiment on HT29 colon is 104%; in the experiment with SNB-75 CNS it was 93.4%; in the experiment on PC-3 prostate, 71.4%; in the experiment with SK-MEL-5 melanoma it was 104%; in the experiment on UACC-62 melanoma it was 107%; in the experiment on SK-MEL-28 melanoma, 109%. Also, the growth with SN12C renal is 101%; in the experiment with ACHN renal, 101%; with OVCAR-8 ovarian, 95.6%; with OVCAR-3 ovarian, 119%; in the experiment with NCI/ADR-RES ovarian, 95.9%; with MDA-MB-435 melanoma, 106%. The growth in the experiment with MCF7 breast was 99.8%; with KM12 colon it was 139%.

Take `C#CC1(O)CCC2(C)C(CCC3C4CCC(=O)C4(C)CCC32)C1` (stereo not given): the growth was 97.3% in the experiment on NCI-H23 lung; 86.4% with NCI-H226 lung; 101% in the experiment with MDA-MB-231 breast; 97.9% in the experiment on SF-268 CNS; 97.2% with SF-539 CNS; 97.5% with HCT-15 colon. Also, the growth in the experiment on HT29 colon was 86.9%; with SNB-75 CNS, 84.4%; with PC-3 prostate, 90.9%; in the experiment with SK-MEL-5 melanoma it was 96.2%; with UACC-62 melanoma, 88.7%; in the experiment with SK-MEL-28 melanoma it was 105%. In addition, the growth with SN12C renal is 101%; in the experiment on ACHN renal, 97.8%; in the experiment on OVCAR-8 ovarian, 97.6%; in the experiment on OVCAR-3 ovarian, 109%; in the experiment with NCI/ADR-RES ovarian, 96.4%; in the experiment with MDA-MB-435 melanoma, 101%. Also, the growth in the experiment with MCF7 breast is 104%; with KM12 colon it was 102%.

Consider `CC12CCC3C(CC=C4CC(O)CCC43C)C1C/C(=C\N1CCOCC1)C2=O` (stereo not given), for which the growth with NCI-H23 lung is 111%; in the experiment with NCI-H226 lung, 93.2%; in the experiment on MDA-MB-231 breast, 106%; in the experiment on SF-268 CNS, 109%; with SF-539 CNS it was 108%; in the experiment with HCT-15 colon, 99.9%. The growth is 105% with HT29 colon; 83.5% with SNB-75 CNS; 96.4% in the experiment with PC-3 prostate; 99.1% in the experiment with SK-MEL-5 melanoma; 104% with UACC-62 melanoma; 106% in the experiment on SK-MEL-28 melanoma. For the same compound, the growth was 102% in the experiment with SN12C renal; 99.6% in the experiment with ACHN renal; 100% in the experiment on OVCAR-8 ovarian; 116% in the experiment on OVCAR-3 ovarian; 106% in the experiment with NCI/ADR-RES ovarian; 107% in the experiment on MDA-MB-435 melanoma. Also, the growth in the experiment on MCF7 breast is 92.2%; in the experiment with KM12 colon it was 108%.

In the case of `CSc1ccccc1NP1(=O)OCC(C)([N+](=O)[O-])CO1` (stereo not given), the growth in the experiment on NCI-H23 lung is 106%; in the experiment with NCI-H226 lung, 98.4%; in the experiment on MDA-MB-231 breast, 105%; with SF-268 CNS, 105%; in the experiment on SF-539 CNS, 91.4%; in the experiment on HCT-15 colon it was 93.1%. The growth with HT29 colon was 105%; in the experiment with SNB-75 CNS it was 86%; with PC-3 prostate it was 98%; in the experiment with SK-MEL-5 melanoma, 98.2%; in the experiment on UACC-62 melanoma, 101%; with SK-MEL-28 melanoma, 98.6%. The growth in the experiment on SN12C renal was 98%; in the experiment with ACHN renal, 97.5%; in the experiment with OVCAR-8 ovarian it was 98%; in the experiment with OVCAR-3 ovarian it was 107%; in the experiment with NCI/ADR-RES ovarian, 109%; in the experiment on MDA-MB-435 melanoma it was 107%. Besides, the growth with MCF7 breast was 98.1%; with KM12 colon it was 104%.

Turning to `C[CH2][Pb]([CH2]C)([CH2]C)[O]C(=O)COc1ccccc1`, the growth with NCI-H23 lung was -6.75% (active); in the experiment with NCI-H226 lung it was 23.2%; with MDA-MB-231 breast, 20.1%; with SF-268 CNS, -10.1% (active); in the experiment with SF-539 CNS it was -21.8% (active); in the experiment on HCT-15 colon it was 12.4%. For the same compound, the growth in the experiment on HT29 colon was 4.3% (active); with SNB-75 CNS, 4.45% (active); in the experiment on PC-3 prostate it was 20.3%; in the experiment on SK-MEL-5 melanoma it was -21.4% (active); in the experiment with UACC-62 melanoma, 25.3%; in the experiment with SK-MEL-28 melanoma, 28.3%. In addition, the growth was 8.52% (active) in the experiment on SN12C renal; 11.5% in the experiment with ACHN renal; 9.05% (active) with OVCAR-8 ovarian; -2.95% (active) in the experiment on OVCAR-3 ovarian; 2.79% (active) in the experiment on NCI/ADR-RES ovarian; -31.9% (active) with MDA-MB-435 melanoma. For the same compound, the growth in the experiment with MCF7 breast is 0.688% (active); in the experiment on KM12 colon it was 1.59% (active).

For the compound `C[CH2][Pb]([CH2]C)([CH2]C)[O]C(=O)c1ccc(N)cc1`, the growth in the experiment on NCI-H23 lung is 51.2%; in the experiment with NCI-H226 lung it was 87.5%; with MDA-MB-231 breast it was 88.7%; in the experiment with SF-268 CNS it was 72.9%; with SF-539 CNS it was 87.4%; with HCT-15 colon it was 66.1%. The growth was 79.8% with HT29 colon; 47.2% in the experiment on SNB-75 CNS; 57.5% with PC-3 prostate; 39% in the experiment on SK-MEL-5 melanoma; 73.4% in the experiment on UACC-62 melanoma; 58.8% in the experiment with SK-MEL-28 melanoma. For the same compound, the growth is 77.2% in the experiment on SN12C renal; 70.7% with ACHN renal; 82.1% in the experiment with OVCAR-8 ovarian; 57.5% in the experiment with OVCAR-3 ovarian; 59.7% with NCI/ADR-RES ovarian; -72.9% (active) with MDA-MB-435 melanoma. Further, the growth in the experiment on MCF7 breast was 56.1%; in the experiment on KM12 colon, 59.4%.

The record behind these values is PubChem BioAssay (NCI).
